These results are taken from ChEMBL document CHEMBL4513216, “Probing the Open Global Health Chemical Diversity Library for Multistage-Active Starting Points for Next-Generation Antimalarials” (ACS Infect Dis, 2020).

Out of some 69,000 compounds screened, about 8,600 (12%) showed an effect of 50% or more. The sample holds strong results, similar compounds and a random draw of the others, so the mix is not that of the screen.

For this assay, the system named is Plasmodium berghei. Description: Screen against P. berghei liver stage (PbLuc), transformed with Luciferase, at 10uM. The assay is classed as functional, HepG2. The settings on record: tested at 10 uM.
Consider `Cc1cc(-c2cnn(CCNC(=O)c3cc[nH]n3)c2C2CC2)on1`, for which the INHIBITION is given as 18.9%. For `O=C(Nc1cccnc1)[C@@H]1CCO[C@@H]2CCN(Cc3cccnc3)C[C@@H]21`, the INHIBITION was 12.7%. As to `Cn1c(N)c2c(=O)n(C)c(-c3ccccc3)cc2c(C#N)c1=O`, the INHIBITION is recorded as 0.868%. Next, `Cn1cc(NS(=O)(=O)c2ccc(OC(F)(F)F)cc2)ccc1=O`: 84.6%.

Turning to `Cc1noc([C@]23COC[C@H]2CN(C(=O)CN(C)C)C3)n1`, the INHIBITION was 46.6%. Under `Cc1cc2nc(SCC(=O)N3CCCC3)n(C)c(=O)c2[nH]1` stands 19.3%; under `CC(C)(CO)Nc1cc(-c2ccccc2)ncn1`, 29.3%. Regarding `O=C(Nc1ccc(F)cc1-c1nc(C2CC2)no1)N1CC[C@@H](O)C1`, the INHIBITION was determined as 42.1%. Turning to `CCc1noc(CS(=O)(=O)Cc2ccccc2Cl)n1`, the INHIBITION is listed as 52.6%. Under `O=C(c1ccc(-c2ccsc2)nc1)N1CCCN(C2CCCCC2)CC1` stands 14.4%. Under `CC(O)C1CCN(Cc2cnc3c(-c4ccccc4)cnn3c2)CC1` (stereo not given) stands 63.6%.

As for `O=C(O)c1cc(S(=O)(=O)N2CCOc3ccccc32)cc(Cl)c1Cl`, the INHIBITION was 23.25%. Regarding `Cc1ncc(C(=O)N2CCCC(C(=O)CCc3ccccc3)C2)s1` (stereo not given), the INHIBITION turned out to be 16.3%. Turning to `COc1cccc(-c2noc(C3CCN(Cc4ccccc4C)C3)n2)c1` (stereo not given), the INHIBITION was found to be 45.6%. As for `CSCC(CCO)NC(=O)c1cccc(C)c1Cl` (stereo not given), the INHIBITION turned out to be 54.1%.

Take `COc1ccc(OC)c(C(=O)N2C[C@@H]3CC[C@H]2CN(C)C3)c1`: the INHIBITION was found to be 9.56%.

Regarding `COc1cc(CN2CCC(NC(=O)c3cccn3C)C2)cc(OC)c1` (stereo not given), the INHIBITION is given as 44.9%. Under `CC(=O)Nc1nc(C(=O)N2CCCC(n3nc(C)nc3C)C2)cs1` (stereo not given) stands 53.9%; under `CNC(=O)c1cccnc1N1CCN(Cc2ccccc2)C(CCO)C1` (stereo not given), 3.17%; under `Cc1nccn1C1CCCN(C(=O)c2ccc3nncn3c2)C1` (stereo not given), 40.2%. Next, `CO[C@H]1CN(C(=O)c2ccc3c(c2)OCO3)[C@@H]2COC[C@H]12`: 1.48%; `COCCC(=O)N1C[C@@H](c2ccc(F)c(F)c2)[C@@]2(CCCC(=O)N2)C1`: 17.4%.

With `Cc1cc(CN2CCC(N(C)Cc3nnc(C4CC4)n3C)C2)on1` (stereo not given), the INHIBITION was 19.2%. Next, `C=C(C)COc1cccc(C(=O)NC(C)c2nnn[nH]2)c1` (stereo not given): 52.1%; `CCC=C(C)C(=O)N1CSCC1C(=O)NC1=NCCS1` (stereo not given): 7.58%. Consider `Cc1nn(C)c2ncc(NC(=O)N3CCNC(=O)C3)cc12`, for which the INHIBITION is -38%. Turning to `CCO[C@H]1CC[C@H]2[C@H]1OCCN2C(=O)c1nn(C)c2ccccc12`, the INHIBITION came out at 67.3%. For the molecule `O=C(COC1CCCC1)NCCc1nc(-c2ccccn2)cs1`, the INHIBITION was 30.8%. Next, `COc1cc(CN(C)[C@@H]2COC[C@H]2c2ccc(F)cc2)cc(OC)c1`: 10.635%. `Cc1cc(C)n(CCC(=O)N2CCCC(c3nc(C(C)C)no3)C2)n1` (stereo not given): the INHIBITION is 30.8%. Under `COCCN1CCC2(CC1)CC(NCc1cncn1C)c1ccccc12` (stereo not given) stands 54.1%; under `Cc1nccc(N[C@H]2CN(CCS(C)(=O)=O)C[C@@H]2C2CC2)n1`, 39.3%; under `COc1cccc(CC(=O)N2CC[C@H]3[C@@H]2CCC(=O)N3C)c1`, -3.51%. On to `COc1ccccc1COCC(O)CN1CC(n2cccn2)C1` (stereo not given), for which the INHIBITION is reported as 19.85%. Turning to `Cn1ncc(N2CCOCC2)c(Cl)c1=O`, the INHIBITION turned out to be 8.77%. Next, `CS(=O)(=O)N1CCC2(CC1)CC(CC(=O)NC1CC1)c1ccccc12` (stereo not given): 37%; `Cc1c(-c2cnn(C)c2)nc(N)c(C#N)c1-c1ccc(CO)o1`: 88%; `CC(C)(C)n1ncc2c1NC(=O)CC2c1ccc(C#N)cc1` (stereo not given): -1.04%. Under `Cc1n[nH]c(C2CN(C(=O)c3csnn3)CCO2)n1` (stereo not given) stands 35.1%. As to `N#CCCn1nc(C(F)(F)F)c2c1CCC2`, the INHIBITION was found to be 57.5%. Under `CN1CCN(C=C2N=C(c3cc(-c4ccccc4F)n[nH]3)ON2)CC1` stands 49.4%.

Take `CNC(=O)NC(=O)CSC(C)c1ccccc1F` (stereo not given): the INHIBITION is 55%. Under `COCc1nc(C(=O)N2CCCC(n3nc(C)cc3C)C2)cs1` (stereo not given) stands 25.1%; under `Cc1nnc(SCCCNc2cc(C3CC3)ncn2)s1`, 58.8%; under `Cc1cccc(CNC(=O)Nc2ccn(CCCC(=O)N(C)C)n2)c1`, -6.52%. Consider `CC(=O)N1CCC(c2nn(C)c(=O)n2-c2ccccc2)CC1`, for which the INHIBITION is given as 35.2%. Under `Cc1cccc(-c2nnn3c2COC(CNS(=O)(=O)C2CC2)C3)c1` (stereo not given) stands 44.8%; under `c1cnc(NCc2cncc3c2CCN(Cc2ccoc2)C3)nc1`, 19.4%. On to `O=C(c1cccs1)N1CCC2(CC1)CCN(S(=O)(=O)C1CC1)CC2`, for which the INHIBITION turned out to be 45.7%.

As for `Cn1ccc(C(=O)NC2CCC23CCN(CC2CCOCC2)CC3)c1` (stereo not given), the INHIBITION was 12%. For the molecule `Cc1cc(C)c(CNC(=O)N(C)Cc2ccoc2)c(=O)[nH]1`, the INHIBITION is given as 26.5%. Under `C[C@H]1CN2C[C@H](O)CC2CN1Cc1ccc2nccnc2c1` (stereo not given in full) stands 17.4%. In the case of `FC(F)(F)Oc1cccc(CNCc2ccc(-n3cncn3)nc2)c1`, the INHIBITION came to 20.9%.

On to `CN1CCN([C@@H]2CCN(C3CCOCC3)[C@H]2Cc2cnn(C)c2)CC1`, for which the INHIBITION was determined as -8.85%.

Take `CCC(C)CN1CCC(n2cc(C3CCCC3)nn2)CC1` (stereo not given): the INHIBITION is on record as 16.9%.

For the molecule `CSc1ccc(CNC2CCCc3c2cnn3C)cc1` (stereo not given), the INHIBITION is reported as -46.8%.

As for `O=C([C@@H]1CCO[C@@H]2CCN(Cc3ccc(F)cc3)C[C@H]21)N1CCCCO1`, the INHIBITION was 30.3%.

Regarding `Cc1cnn(CC2CCCCN2C(=O)c2cc(Cl)c[nH]2)c1` (stereo not given), the INHIBITION turned out to be 40.3%. Under `Cc1cnn(CC2CCCN2c2ccc(C#N)cn2)c1` (stereo not given) stands -16%. Next, `c1cc(CN2CCc3ncc(CN4CCCCC4)n3CC2)cs1`: 20.9%; `Cc1cccc(CN2C(=O)CC[C@@H]3[C@H]2CCN3Cc2nccn2C)n1`: 40.4%. `CCN1CCC(CC(=O)NCCc2nc(C)c(Cl)s2)CC1`: the INHIBITION is listed as 13%.

`COc1ccccc1OCCc1nnc(NC(=O)C2CC23CCC3)s1` (stereo not given): the INHIBITION is given as 31.97%. Under `O=C(CO)N1CCC2(CC1)CC(=O)N(Cc1cc(F)cc(F)c1)C2` stands 8.99%. Next, `O=C1CC2(CCCNC2)C(=O)N1Cc1cccc(F)c1` (stereo not given): 0.112%. Under `CN1CCO[C@@H]2CN(S(=O)(=O)c3ccccc3)C[C@@H]2C1` stands 25.6%.

Regarding `CC(=O)N(Cc1ncc(C(C)C)o1)C1CCN(CCC#N)C1` (stereo not given), the INHIBITION is on record as -6.865%. Next, `COc1ccc2c(c1)CN(Cc1ccco1)C(=O)CCN2CC(C)(C)O`: 51.7%. Next, `COc1ccc(OC)c(C(=O)N(C)Cc2nnc3ccccn23)c1`: -35.7%. With `Cc1nnc(NCC2(c3ccccc3)CCC2)c(C#N)c1C`, the INHIBITION is reported as 92.1%.
